Shown are actives, neighbours in structure and some others; about 11% of the full set was active somewhere.
USP28 block: inhibitors of human USP28 deubiquitinase; Ubiquitin carboxyl-terminal hydrolase 28 (Homo sapiens), Q96RU2; inhibition, % at 25 µM; 47,000 compounds, 3% hits; AID 1645857, 2021; purified USP28, Ub-rhodamine cleavage fluorescence, 30 min
USP30 block: inhibitors of human USP30 deubiquitinase; Ubiquitin carboxyl-terminal hydrolase 30 (Homo sapiens), Q70CQ3; purified USP30, Ub-rhodamine cleavage fluorescence; inhibition, % at 25 µM; 47,000 compounds, 5.3% hits; AID 1645860, 2021
Target sequence (Q70CQ3 whole entry, looked up): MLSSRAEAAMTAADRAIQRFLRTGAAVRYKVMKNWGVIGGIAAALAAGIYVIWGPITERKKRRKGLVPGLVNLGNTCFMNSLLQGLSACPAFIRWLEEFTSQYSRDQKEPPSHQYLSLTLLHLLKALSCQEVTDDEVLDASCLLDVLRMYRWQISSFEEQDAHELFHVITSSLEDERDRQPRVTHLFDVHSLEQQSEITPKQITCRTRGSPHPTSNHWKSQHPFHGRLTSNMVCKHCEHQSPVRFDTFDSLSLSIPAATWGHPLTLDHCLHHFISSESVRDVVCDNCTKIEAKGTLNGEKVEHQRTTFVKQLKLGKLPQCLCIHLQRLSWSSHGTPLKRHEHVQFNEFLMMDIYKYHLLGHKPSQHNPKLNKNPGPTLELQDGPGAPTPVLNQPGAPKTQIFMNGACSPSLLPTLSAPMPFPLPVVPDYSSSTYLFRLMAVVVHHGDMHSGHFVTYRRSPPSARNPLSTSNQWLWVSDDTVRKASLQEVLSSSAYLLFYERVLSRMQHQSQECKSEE
USP17 block: inhibitors of human USP17 deubiquitinase | purified USP17, Ub-rhodamine cleavage fluorescence, 3 h | inhibition, % at 50 µM | Ubiquitin carboxyl-terminal hydrolase 17-like protein 5 (Homo sapiens), A8MUK1 | AID 1645855, 2021 | 47,000 compounds, 6.5% hits
Numbers without * were called inactive; / = not tested or not shown. Rule as the data show it: active = inhibition above about 30%; inactive = the rest.

SMILES	USP28 block	USP30 block	USP17 block
COc1ccc(-c2nc3ccccc3o2)cc1NC(=O)Cc1ccc(OC)c(OC)c1	-24	-64	-49
CCC(Oc1ccccc1OC)C(=O)N1CC(=O)Nc2ccccc21 (centres undefined)	0	0	0
O=C(Nc1nc2c(ccc3ccccc32)s1)c1cccc(Br)c1	13	65*	47*
COc1ccc(CCC(=O)NCC(c2cccs2)N2CCOCC2)cc1 (centres undefined)	0	4	5
N#Cc1ccccc1-c1ccccc1C(=O)Nc1cccc(S(=O)(=O)N2CCCC2)c1	7	13	3
CCc1noc(-c2c(C)[nH]c(C)c2S(=O)(=O)Nc2cc(F)ccc2Cl)n1	-22	-71	-17
Cc1cc(Cl)ccc1OCC(=O)Nc1ccccc1	-6	-3	14
COc1ccc(N(CC(=O)NC2CCCCC2)C(=O)c2ccc(-c3ccccc3)[nH]2)cc1OC	-8	-11	78*
COc1cccc([C@@H]2CN(C(=O)c3cccnc3)[C@@H]3CCCCC(=O)N[C@H]32)c1	3	6	-3
CC(NC(=O)COc1ccc2oc3ccccc3c2c1)c1ccccc1 (centres undefined)	-1	22	42*
O=C(c1ccc(Cl)cc1)[C@H]1[C@]2(C(=O)Nc3ccccc32)[C@@H]2CCCN2[C@@]12C(=O)Nc1ccccc12	7	5	11
COc1ccc(Cn2ccc3nc(N4CCCCC4)ncc3c2=O)cc1	15	28	71*
O=C(OCCCc1ccccc1)c1nn(Cc2ccccc2)c(=O)c2ccccc12	0	1	-1
Cc1nc(-c2ccc(Cl)cc2)sc1C(=O)N1CCN(C=O)CC1	-3	-10	-12
CS(=O)(=O)c1ccc(Cl)c(NC(=O)COC(=O)c2ccc3[nH]c4c(c3c2)CCCC4)c1	26	35*	/
CCOC(=O)C=C1CCN(c2ccc([N+](=O)[O-])cc2)CC1	-16	-24	0
O=C(Cn1cnc2c(cnn2-c2ccccc2)c1=O)Nc1cccc([N+](=O)[O-])c1	-12	-20	42*
O=C(CCn1c(=O)c2sccc2n(Cc2ccc([N+](=O)[O-])cc2)c1=O)NCc1ccccc1	28	50*	52*
COc1ccccc1CNc1ncc(C(=O)NC2CCCC2)c(C)n1	-24	-95	-33
O=C(NCCc1ccc(F)cc1)c1cccc(N2C(=O)CCS2(=O)=O)c1	18	37*	18
CN(CC(=O)Nc1cccc(Cl)c1)Cc1nc2ccccc2c(=O)[nH]1	-6	-23	-14
Cn1cc(C2=CCN(S(=O)(=O)c3ccccc3F)CC2)c2cccnc21	-17	-60	-15
Cc1ccc(-c2c[nH]cc2C(=O)c2ccc(Br)cc2)cc1	-3	5	1
CCCCN1CC(C(=O)Nc2ccc(C(=O)Nc3cccc(Cl)c3)cc2)CC1=O (centres undefined)	6	2	11
Cc1ccc(CNC(=O)CCCn2c(=O)c3sccc3n(CC(=O)Nc3cc(Cl)ccc3C)c2=O)cc1	55*	21	74*
SMILES	USP28 block	USP30 block	USP17 block
COc1ccccc1NC(=O)C1CC(=O)Nc2nc(SCc3ccccc3)nn21 (centres undefined)	4	20	16
CC(C)n1ncc2c(C(=O)NCCc3ccc(F)cc3)cc(C3CC3)nc21	42*	-24	0
CCN1CCN(C(=O)c2ccc3c(c2)NC(=O)C2CCCCN32)CC1 (centres undefined)	-9	-43	0
O=C(Nc1ccc(N2CCOCC2)cc1)c1cccc(S(=O)(=O)N2CCCC2)c1	5	16	12
Cc1noc2nc(C)n(CC(=O)NCc3ccccc3Cl)c(=O)c12	-12	-7	-11
COc1ccc2c(c1)CCc1c-2n[nH]c1C(=O)NCCN1CCOCC1	5	3	10
CN(C)c1nc2cc(C(=O)N3CCCC3)sc2n1-c1ccccc1	4	5	12
O=C(O)C1CCN(c2ccc([N+](=O)[O-])cc2)CC1	-10	-26	-22
CCCCNC(=O)CN1CC[C@@]2(O)CCCC[C@H]2C1c1cc(OC)ccc1OC (some centres undefined)	-9	-16	/
NC(=O)c1ccccc1NCc1cc(=O)n2cc(Cl)ccc2n1	-32	-137	4
CS(=O)(=O)N(CC(=O)N1CCN(Cc2ccccc2)CC1)c1cc(Cl)cc(Cl)c1	-8	-5	-3
Cc1ccc(C2c3c(C)nn(-c4ccccc4)c3Oc3ncn4nc(-c5ccccc5O)nc4c32)cc1 (centres undefined)	2	34*	16
FC(F)(F)Oc1ccc(-c2cnc(NCc3ccc(Cl)cc3)nc2)cc1	20	34*	25
Cc1ncc(C(=O)N2CCN(Cc3ccccc3)C(C(N)=O)C2)cn1 (centres undefined)	-20	-45	-11
CCCC(=O)N1CCN(c2c(C)n(-c3ccccc3)c(=O)n(C)c2=O)CC1	7	11	6
COc1ccc2[nH]c(C(=O)N(Cc3ccccn3)Cc3ccccn3)cc2c1	1	-7	44*
O=C(Cc1ccccc1F)NCc1cnc(C2CCCCO2)nc1 (centres undefined)	12	14	5
Cc1nc2ccccn2c(=O)c1NC(=O)Cc1ccc(Cl)cc1	0	11	1
Cc1cc(C)cc(-n2cnc3cc(C(=O)NCCC4=CCCCC4)ccc32)c1	63*	15	0
CCc1cc2cc3c(cc2nc1SCC(=O)N1CC(=O)Nc2ccccc21)OCO3	8	-18	35*
CC1=C(C(=O)Nc2ccccn2)C(c2ccc3c(c2)OCO3)n2ncnc2N1 (centres undefined)	33*	18	12
CCN(c1ccccc1)S(=O)(=O)c1ccc2[nH]cc(C(=O)NCc3cccnc3)c(=O)c2c1	5	-1	16
Cc1noc(C)c1S(=O)(=O)N(CC(=O)N(C)c1ccc(Br)cc1)c1ccc2c(c1)OCO2	11	15	-4
CCN1C(=O)C(=O)N(Cc2ccc(-n3nc(C)cc3C)cc2)C1=O	6	14	8
COc1ccccc1C1CC(c2ccccc2)N(C(=O)CC(C)C)c2ncnn21 (centres undefined)	14	31*	27
SMILES	USP28 block	USP30 block	USP17 block
O=C(Nc1cc(Cl)ccc1-n1cncn1)c1ccc(-n2cccn2)cc1	7	-71	22
Cc1sc(-c2ccncc2)nc1OC(=O)c1ccc(F)cc1F	8	6	3
CC(=O)c1ccc(N2CCN(C(=O)Cn3c(=O)[nH]c4ccccc4c3=O)CC2)cc1	/	/	42*
Cc1ccccc1C1CC(=O)c2c(C)nn(-c3ccccc3)c2C1 (centres undefined)	10	22	17
NS(=O)(=O)c1cccc(NC(=O)/C=C/c2cn(-c3ccccc3)nc2-c2cccc([N+](=O)[O-])c2)c1	23	34*	4
O=C1NC(Cc2c[nH]c3ccccc23)C(=O)NC1Cc1c[nH]c2ccccc12 (centres undefined)	9	5	2
O=C(Cc1ccccc1F)N1CCCC(n2c(=O)[nH]c3cncnc32)C1 (centres undefined)	-21	-57	-18
C=C1CCC[C@]2(C)C[C@H]3OC(=O)C(CNCCc4ccc(F)cc4)[C@H]3CC12 (some centres undefined)	-11	26	-13
O=C(COC(=O)c1ccc2[nH]c3c(c2c1)CCCC3)Nc1ccccc1Cl	7	-2	11
CNc1nc(C2CCN(C(C)=O)C2)nc2c1CCN(S(=O)(=O)c1ccc(F)c(C)c1)C2 (centres undefined)	-3	8	-4
